NPC1 prom act = qHTS Assay for NPC1 Promoter Activators; Huh7 NPC1 promoter luciferase reporter, 24 h; Potency, µM (highest dose often 9.22 µM), without a hit: at the top dose activation, actives largely listed as activators; hit rate 2.4% among 320,000; note: % of control where 0% means no effect; nearly all actives have a fitted effect of over 60% in size
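NPC1 promoter–luciferase Huh7 cells; 24 h compound; luminescence.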
Luc counter = Counterscreen for Luciferase (Kinase-Glo TM) Inhibition | Kinase-Glo luciferase, ATP luminescence, 8 min | hit rate 0.28% among 200,000 | Potency, µM (doses to about 38.3 µM), for inactives: at the top dose activity change, negative = inhibition, actives largely listed as inhibitors | AID 1379, 2008; note: % is set by controls: 0 for no effect and ±100 for the full control effect; nearly all actives have a fitted effect of over 60% in size
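Luminescence was the read-out, taken after 8-minute incubation at ambient temperature. Luciferase turned over luciferin with 10 uM ATP in imidazole pH 7.2 buffer containing KCl, MgCl2, Tween 20 and BSA.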
SMN2 splice enh = qHTS Assay for Enhancers of SMN2 Splice Variant Expression; HEK293 SMN2-luciferase splicing reporter, luminescence, 30-36 h; Potency, µM (titrated, usually from 46.1 µM), for the others: at the highest dose activity change, positive = activation, most hits filed as activators; hit rate 2.8% among 210,000; AID 1458, 2008; note: % of control where 0% means no effect; nearly all actives have a fitted effect of over 55% in size
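qHTS luciferase splicing reporter: luminescence rises when SMN2 exon 7 is included in transfected HEK293 cells. Compound exposure lasted 30-36 h at 37C, with 4.5 mM final sodium butyrate as control, followed by a ONE-Glo read.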
FLuc modulator = qHTS profiling assay for firefly luciferase inhibitor/activator using purifed enzyme and Km concentrations of substrates (counterscreen for miR-21 project) | Potency, µM (doses to about 57.5 µM), inactives show at the highest dose activity change, negative = inhibition, actives largely listed as inhibitors | Luciferin 4-monooxygenase (Photinus pyralis), P08659 | hit rate 6.9% among 360,000 | purified FLuc, Km substrates, luminescence inhibition | AID 588342, 2011;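 note: plate controls were vehicle for no effect and reference inhibitor for full effect; nearly all actives have a fitted effect of over 55% in size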
Target sequence (P08659 whole entry, looked up): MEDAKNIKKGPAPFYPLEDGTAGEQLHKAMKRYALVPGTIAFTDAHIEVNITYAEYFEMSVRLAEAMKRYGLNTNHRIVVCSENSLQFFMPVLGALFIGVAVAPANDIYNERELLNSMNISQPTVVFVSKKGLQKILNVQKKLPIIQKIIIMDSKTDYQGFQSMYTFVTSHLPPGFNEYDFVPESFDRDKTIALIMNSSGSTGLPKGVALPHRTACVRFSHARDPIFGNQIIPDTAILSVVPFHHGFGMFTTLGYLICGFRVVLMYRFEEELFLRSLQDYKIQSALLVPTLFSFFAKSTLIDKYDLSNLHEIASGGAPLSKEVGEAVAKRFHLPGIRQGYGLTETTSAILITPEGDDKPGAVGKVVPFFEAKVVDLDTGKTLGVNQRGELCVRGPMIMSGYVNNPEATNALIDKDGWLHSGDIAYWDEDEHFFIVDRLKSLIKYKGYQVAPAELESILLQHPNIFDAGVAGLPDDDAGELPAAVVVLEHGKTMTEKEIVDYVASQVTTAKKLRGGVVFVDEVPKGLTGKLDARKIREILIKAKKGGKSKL
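Biochemical qHTS of compounds, final roughly 60 µM downward over six points, against 10 nM purified firefly luciferase using Km concentrations of substrates (10 uM D-luciferin, 10 uM ATP) in Tris acetate pH 7.5 buffer; luminescence output.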
ELG1 genotox = qHTS screen for small molecules that induce genotoxicity in human embryonic kidney (HEK293T) cells expressing luciferase-tagged ELG1; AID 504466, 2011; HEK293T ELG1-luciferase reporter, luminescence, 16 h; Potency, µM (doses to about 46 µM), for the others: at the highest dose activity change, positive = activation, usual class: activators; hit rate 1.3% among 330,000; note: % of control where 0% means no effect; nearly all actives have a fitted effect of over 60% in size
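HEK293T cells expressing luciferase-tagged ELG1 were exposed to compound or DMSO vehicle for 16 hr at 37 °C and 5% CO2. Luciferase activity was then measured with ONE-Glo after 30 min at room temperature.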
Rab9 promoter act = qHTS Assay for Rab9 Promoter Activators | Huh7 Rab9 promoter-luciferase reporter, luminescence, 24 h | Potency, µM (series often up to 9.22 µM), for inactives: top-dose activation, negative = inhibition, hits mostly activators | hit rate 2.8% among 320,000 | AID 485297, 2010; note: % of control where 0% means no effect; nearly all actives have a fitted effect of over 60% in size
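Promoter activation is measured as luciferase luminescence in Huh7 cells stably transfected with a Rab9 promoter–luciferase construct, following 24 h compound exposure at 37 °C and 10 min reagent incubation at ambient temperature.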
* marks the source's active call; other numbers are inactive results; ? = inconclusive; . = no result given; [ ] = another dose, or the depositor's remark. In the library only some 7.3% were active in any assay of this set; here they are far more common. Calls come from the whole dose curve; as a rule, active = well fitted curve in the direction sought with a large enough effect; inconclusive = small, poorly fitted or top-dose-only effect, or another doubt; inactive = no such curve, though single readings can be large; an effect the other way counts as inactive or inconclusive. Potency is the fitted concentration of half-maximal effect.

SMILES | NPC1 prom act | Luc counter | SMN2 splice enh | FLuc modulator | ELG1 genotox | Rab9 promoter act
CCN(CC)c1ccc(/C=N/NC(=O)c2ccccn2)cc1 | 0.447µM* | . | . | 2.39µM* | ? | 0.708µM*
CCCCCOC(=O)c1ccc(OC(=O)c2cncc(Br)c2)cc1 | 21.2% | 5.1% | 56.2% | -12.6% | 9.0% | 22.3%
N#C/C(=N\Nc1ccccc1)C(=N)N1CCCCCC1 | 1.78µM* | . | . | 3.38µM* | ? | 1µM*
Cc1ccc(-c2nn(-c3ccc(F)cc3)cc2C(=O)NCC2CCCO2)cc1 (configuration not stated) | -7.8% | . | . | 10.7µM* | -8.7% | 10.4%
COc1ccccc1-n1cnc2cc(NC(=O)c3ccco3)ccc21 | -13.1% | 15.9% | 10µM* | ? | ? | -5.6%
O=C(OCc1cc(=O)n2cc(Br)ccc2n1)C1COc2ccccc2O1 (configuration not stated) | 0.1% | -3.5% | 3.3% | -0.1% | 2.5% | -2.3%
COc1ccc(N2Cc3ccccc3C2=O)cc1 | ? | . | . | 3.38µM* | 1.83µM* | 0.501µM*
O=C(Cc1ccc(Cl)cc1)c1ccc(O)cc1 | 3.55µM* | . | . | 15.1µM* | ? | 3.55µM*
O=C(COC(=O)c1ccc(-c2nnc(-c3ccccc3)o2)cc1)c1ccccc1 | 0.562µM* | 1.8% | 2.82µM* | 4.4% | ? | 0.562µM*
Cc1ccc(COc2ccc3c(c2)OCO3)cc1 | 2.24µM* | . | . | 1.2µM* | ? | 3.98µM*
CC1CCN(S(=O)(=O)c2cc(C(=O)Nc3ccc(Br)cc3F)n(C)c2)CC1 | . | . | . | -3.9% | . | .
Cc1nn(-c2ccc(N3CCCC3)nn2)c(C)c1CCC(=O)Nc1ccc(F)cc1F | . | . | . | -13.9% | . | .
Cc1nc2cc(-c3ccccc3)nn2c(N)c1-c1ccccc1 | 1µM* | . | . | . | 1.83µM* | 0.631µM*
CCN(c1cccc(C)c1)S(=O)(=O)c1nnc(NC(=O)c2ccco2)s1 | 0.7% | . | . | 1.9% | -3.2% | 3.1%
Cc1cc(C)c2c(-n3cccc3)c(C(=O)NCCCN3CCCCC3C)sc2n1 (configuration not stated) | . | . | . | 0.0% | . | .
CCCSC1=N/C(=C\c2ccc([N+](=O)[O-])o2)C(=O)S1 | -0.1% | -6.5% | -0.8% | ? | 0.1% | -2.2%
CCc1cc2c(cc3c(=O)n(CC(=O)NC4CCC(C)CC4)nc(CC)n32)s1 (configuration not stated) | . | . | -19.5% | -0.9% | . | .
COCCNC(=O)c1ccccc1NC(=O)Nc1ccccc1 | -4.5% | ? | 9.4% | 26.9µM* | -0.1% | 2.4%
COC(=O)c1ccc(NC(=O)CN(c2cccc(C(F)(F)F)c2)S(C)(=O)=O)cc1 | . | . | -19.9% | -0.6% | . | .
C/C(=N\Nc1cccc2cccnc12)c1ccc(C)cc1 | ? | -1.2% | 15.8µM* | 2.69µM* | ? | ?
COc1cc(/C=C(\C#N)C(=O)c2c[nH]c3ccccc23)cc(OC)c1O | 0.3% | -1.1% | -46.4% | 15.1µM* | 3.6% | -3.7%
Cc1nn(-c2ccccc2)cc1C(=S)Nc1ccccc1 | ? | -1.4% | 23.0% | 12µM* | 10.5% | ?
O=C(c1ccco1)N1CCn2c1nc1ccccc12 | ? | ? | 11.2µM* | ? | ? | ?
Cc1cccc(-n2c(SCC(=O)Nc3ccc(C)c(C)c3)nc3n[nH]c(C)c3c2=N)c1 | . | . | . | -7.7% | . | .
COc1ccc(OCc2cc(C(=O)N(C)Cc3cc(C4CC4)n[nH]3)no2)c(Cl)c1 | 3.55µM* | . | . | 12µM* | ? | 2.82µM*
SMILES | NPC1 prom act | Luc counter | SMN2 splice enh | FLuc modulator | ELG1 genotox | Rab9 promoter act
Cc1ccc2nc(-c3sc4nc(C)ccc4c3N)[nH]c2c1 | 3.16µM* | -10.8% | 2.24µM* | 1.2µM* | ? | 3.16µM*
CC(C)c1nc2ccc(C(=O)NCCCN3CCN(c4ccccc4F)CC3)cc2o1 | . | . | . | 5.4% | . | .
CCN(C(=O)c1nn(-c2ccc(OC)c(Cl)c2)c(=O)c2c1c1ccccc1n2C)c1cc(OC)ccc1OC | . | . | 4.1% | -2.5% | . | .
CCCn1c(/N=C/c2ccccc2O)nc2ccccc21 | -4.3% | -2.4% | -2.9% | -0.4% | 1.8% | -0.5%
CCC(C)Cn1c(/C=C/c2ccccc2)nc2ccccc21 (configuration not stated) | . | . | 22.7% | 6.75µM* | . | .
COc1ccc(/C=C/C(=O)Nc2sc3c(c2C(N)=O)CCC(C)C3)cc1OC (configuration not stated) | . | . | 0.9% | -8.8% | . | .
Cc1ccc2nc(-c3ccc(NC(=O)c4ccc(S(C)(=O)=O)cc4)cc3)sc2c1 | . | . | . | 1.8% | . | .
Cc1csc(NC(=O)CSc2nnnn2C)n1 | 24.9% | -2.0% | 14.1µM* | ? | ? | ?
O=C(N/N=C/c1oc(O)c2ccccc12)c1ccccc1O | -1.7% | 8.7% | -10.3% | 10.7µM* | 14.5% | -4.8%
O=C(N/N=C/c1cc(Cl)cc([N+](=O)[O-])c1O)c1cc(-c2ccccn2)nc2ccccc12 | -4.8% | . | . | 21.3µM* | 9.5% | -16.3%
COc1cc(C)ccc1OCC(=O)OCC(=O)c1cc(C)n(CC2CCCO2)c1C (configuration not stated) | -0.4% | . | . | ? | 3.0% | 0.6%
Cn1ccc2cc(S(=O)(=O)N3CCC(C(=O)NCCc4ccccc4)CC3)ccc21 | . | . | . | 0.2% | . | .
COc1ccc(N2CCN(C(=O)Cc3c(C(=O)O)c(C)cn3C)CC2)cc1 | . | . | . | -6.9% | . | .
Cc1cc(=O)n2[nH]c(=O)c(N=Nc3ccccc3)c2[nH]1 | -1.1% | -10.3% | -4.4% | ? | 8.6% | -2.1%
COc1ccc(CCNC(=O)CCCn2c(=O)c3ccccc3n(CC(=O)Nc3cccc(C)c3)c2=O)cc1OC | . | . | 2.8% | -1.1% | . | .
Cc1c(C(=O)Nc2ccccc2F)cnn1-c1ccccc1 | 2.51µM* | . | . | 5.36µM* | 8.2µM* | 1.41µM*
Cc1ccn2c(NC3CCCCC3)c(-c3cccc(SC4CCCCC4)c3)nc2c1 | . | . | . | . | -3.4% | .
O=C(Nc1ccc(Oc2ncccn2)cc1)c1ccco1 | 8.6% | -10.2% | -4.1% | -3.8% | 9.5% | 19.7%
O=C(OCC1COc2ccccc2O1)c1c(F)cccc1F (configuration not stated) | -1.3% | . | . | 15.1µM* | ? | 9.9%
O=C(Nc1nc(-c2ccc(Br)cc2)cs1)c1cccnc1 | -11.1% | 2.0% | -16.8% | 0.7% | 14.8% | -10.6%
CCOc1cc(NC(=S)Nc2cccc(OC)c2)c(OCC)cc1NC(=O)C1CC1 | -2.1% | -3.2% | 20.1% | 15.1µM* | -7.5% | 1.8%
O=C(CN1C(=O)COc2ccc(S(=O)(=O)N3CCCC3)cc21)NCCc1ccc(Cl)cc1 | . | . | . | 3.7% | . | .
CCOc1ccc(NC(=O)CN2CCN(CC(=O)Nc3ccc4c(c3)OCCO4)CC2)cc1 | 2.5% | 2.2% | 6.9% | 1.9% | 1.2% | -3.6%
